For 40 compounds, cytotoxicity call results are on record in the antibiotic and cytotoxicity screens of Wong et al. (2023).

Molecules are shown by their SMILES. In all, about 39,000 compounds went through this assay and about 1,500 (3.8%) were called active. What follows is part of a selection rich in actives, with near analogues and random picks from the rest.

This experiment relates to HSkMC (human skeletal muscle cells). Briefly: cytotoxicity call (relative viability < 0.9). The settings on record: 10 µM.
For `C[C@@H]1CCCCO[C@H](CN(C)CC2CC2)[C@@H](C)CN([C@H](C)CO)C(=O)c2cc(NS(=O)(=O)c3ccc(Cl)cc3)ccc2O1`, the cytotoxicity call is “inactive”. For the compound `C=C1C(=O)OC2CC3(C)CCCC(C)C3=CC12` (stereo not given), the cytotoxicity call is “active”. Consider `COc1cc2c(NC3CCN(C)CC3)nc(N3CCCN(C)CC3)nc2cc1OCCOCCN(C)C`, for which the cytotoxicity call is “inactive”. Turning to `COc1ccc2c3c([nH]c2c1)[C@H](CO)N(Cc1ccc(cc1)Cl)C[C@]13CCN(CCc2ccccc2)CC1`, the cytotoxicity call is “inactive”.

For the compound `[N-]=[N+]=N[C@]1(CO)O[C@@H](n2ccc(N)nc2=O)[C@H](O)[C@@H]1O`, the cytotoxicity call was “inactive”.

For the compound `CCN(CC)CCNC(=O)COc1ccc(OC)cc1.Cl`, the cytotoxicity call is “inactive”.

With `C[C@@H]1CN([C@@H](C)CO)C(=O)c2cc(NC(=O)Nc3ccc(C(F)(F)F)cc3)ccc2O[C@@H](C)CCCCO[C@H]1CN(C)Cc1ccccc1`, the cytotoxicity call was “active”. With `C=CCC[C@H](Cc1ccc(F)cc1)C(=O)OC[C@H](Cc1c[nH]c2ccccc12)NC(=O)[C@@H](CC=C)CC(=O)N[C@H](CO)Cc1ccccc1`, the cytotoxicity call is “active”.

In the case of `C[C@H]1CN([C@@H](C)CO)C(=O)c2cccc(NC(=O)Nc3ccccc3)c2O[C@@H]1CN(C)C(=O)Nc1ccc(C(F)(F)F)cc1`, the cytotoxicity call was “inactive”.

With `C[C@H](CO)N1C[C@H](C)[C@@H](CN(C)Cc2ccc(C(F)(F)F)cc2)Oc2ccc(NC(=O)Nc3ccc(F)cc3)cc2CC1=O`, the cytotoxicity call is “active”.

As to `COc1ccc(NC(=O)N2C[C@H](O)COC[C@H]3O[C@H](CC(=O)NCc4ccccc4OC)CC[C@@H]32)cc1`, the cytotoxicity call was “inactive”. With `Cc1cc(C(=O)Nc2cccc3c2O[C@@H](CN(C)S(=O)(=O)c2cccs2)[C@H](C)CN([C@H](C)CO)C3=O)n(C)n1`, the cytotoxicity call is “inactive”.

With `COc1ccc(-c2cc(=O)c3c(O)cc(O[C@@H]4O[C@H](CO[C@H]5O[C@H](C)[C@@H](O)[C@H](O)[C@@H]5O)[C@@H](O)[C@H](O)[C@H]4O)cc3o2)cc1O`, the cytotoxicity call is “inactive”.

Consider `COc1ccc(S(=O)(=O)N(C)C[C@@H]2OCCCC[C@@H](C)Oc3ccc(NC(=O)Nc4ccccc4)cc3C(=O)N([C@H](C)CO)C[C@H]2C)cc1`, for which the cytotoxicity call was “inactive”. As to `C[C@@H]1CN([C@H](C)CO)C(=O)c2cccc(NC(=O)Nc3ccc(F)cc3)c2O[C@@H]1CN(C)CC1CCCCC1`, the cytotoxicity call was “inactive”. As for `CC[C@H]1CN(C)N1C(=O)[C@@H]1CCCO1`, the cytotoxicity call was “inactive”.

Regarding `Cc1cc(C(=O)Nc2cccc3c2O[C@@H](CN(C)S(C)(=O)=O)[C@@H](C)CN([C@@H](C)CO)C3=O)n(C)n1`, the cytotoxicity call is “inactive”. On to `C[C@H]1CN([C@@H](C)CO)C(=O)Cc2cc(NC(=O)Nc3ccc(F)cc3)ccc2O[C@@H]1CN(C)Cc1ccc(Cl)c(Cl)c1`, for which the cytotoxicity call is “active”.

In the case of `CC1CC=CC=CC=CC=CC(OC2OC(C)C(O)C(N)C2O)CC2OC(O)(CC(O)CC3OC3C=CC(=O)O1)CC(O)C2C(=O)O` (stereo not given), the cytotoxicity call was “inactive”. Turning to `CC(C)NC(=O)N(C)C[C@@H]1Oc2ccc(NS(=O)(=O)c3cccs3)cc2C(=O)N([C@H](C)CO)C[C@@H]1C`, the cytotoxicity call is “inactive”. Consider `C[C@@H]1CN([C@H](C)CO)C(=O)c2cc(NC(=O)Nc3ccc(C(F)(F)F)cc3)ccc2O[C@@H]1CN(C)Cc1ccncc1`, for which the cytotoxicity call was “inactive”.

As to `Cc1ccc(S(=O)(=O)N(C)C[C@@H]2OCCCC[C@H](C)Oc3ccc(NC(=O)Nc4ccc(F)cc4)cc3C(=O)N([C@@H](C)CO)C[C@@H]2C)cc1`, the cytotoxicity call was “inactive”. Take `Cc1ccc(-c2ccc3c(c2)O[C@@H](CN(C)C(=O)NC(C)C)[C@@H](C)CN([C@H](C)CO)S3(=O)=O)cc1`: the cytotoxicity call was “inactive”. For the compound `CC1=C(/C=C/C(C)=C/C=C/C(C)=C\C(=O)O)C(C)(C)CCC1`, the cytotoxicity call is “inactive”. In the case of `COc1ccc(NC(=O)N2C[C@@H](O)COC[C@@H]3O[C@H](CC(=O)NC4Cc5ccccc5C4)CC[C@H]32)cc1`, the cytotoxicity call was “inactive”. For the compound `O=C(COC(=O)/C=C/c1cn(-c2ccccc2)nc1-c1ccc2c(c1)OCCO2)N[C@H]1CCS(=O)(=O)C1`, the cytotoxicity call is “inactive”. As to `COc1ccc(N2C(=O)C[C@@H](c3ccc(Br)cc3)[C@H]2C(=O)Nc2cccc3cccnc23)cc1`, the cytotoxicity call is “inactive”. The entry for `O=C(O)c1ccc[n+]([O-])c1` is “inactive”; for `COc1cc(C(=O)NC2CCN(C)CC2)ccc1Nc1ncc2c(n1)N(C1CCC(O)CC1)CCC(=O)N2C` (stereo not given) it is “inactive”. On to `COc1ccc(S(=O)(=O)N(C)C[C@@H]2Oc3ncc(C#CC(C)(C)O)cc3C(=O)N([C@H](C)CO)C[C@@H]2C)cc1`, for which the cytotoxicity call was “inactive”. The result for `C[C@H]1CCCCO[C@H](CN(C)C(=O)Nc2ccc(C(F)(F)F)cc2)[C@@H](C)CN([C@@H](C)CO)C(=O)c2cc(NC(=O)Nc3ccc(C(F)(F)F)cc3)ccc2O1` reads “inactive”. For the compound `Cc1ccc(-c2cnc(-c3ccc(Br)cc3)o2)cc1`, the cytotoxicity call was “inactive”. As for `O=C(Oc1ccccc1C(=O)O)c1ccccc1O`, the cytotoxicity call was “inactive”. On to `Cc1noc(C)c1NC(=O)N(C)C[C@H]1Oc2ccc(NC(=O)CCCN(C)C)cc2C(=O)N([C@@H](C)CO)C[C@H]1C`, for which the cytotoxicity call is “inactive”. With `N=C(N)N/N=C1\CCc2c(C(=N)N)cccc21`, the cytotoxicity call is “active”.

On to `Cc1ccc(S(=O)(=O)N(C)C[C@H]2Oc3ccc(N(C)C)cc3CC(=O)N([C@H](C)CO)C[C@@H]2C)cc1`, for which the cytotoxicity call was “inactive”. Take `COC1=C(OC)C(=O)C(CC=C(C)CCC=C(C)CCC=C(C)CCC=C(C)CCC=C(C)CCC=C(C)CCC=C(C)CCC=C(C)CCC=C(C)CCC=C(C)C)=C(C)C1=O`: the cytotoxicity call was “inactive”. In the case of `C[C@@H]1CN([C@@H](C)CO)C(=O)c2cccc(NC(=O)Nc3ccc(C(F)(F)F)cc3)c2O[C@H]1CN(C)C(=O)Nc1ccc(C(F)(F)F)cc1`, the cytotoxicity call was “inactive”. For the compound `CC(=O)O[C@H]1C=C[C@@H](O)C1`, the cytotoxicity call is “inactive”. As for `CCCCc1oc2ccc(NS(C)(=O)=O)cc2c1C(=O)c1ccc(OCCCN(CCCC)CCCC)cc1`, the cytotoxicity call was “active”.
